The campaign covered roughly 64,000 compounds. About 220 (0.34%) were called active. This is one part of a sample in which actives are shown more often than they occur.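 How the source made its calls: active means inhibition above 50%; inactive means the rest.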

The assay has as its target Heat shock protein HSP 90-alpha (Homo sapiens) (UniProt P07900). Kind of assay: Hsp90 geldanamycin-site probe displacement – cell lysate, fluorescence polarization, NCI-N417 lysate, primary screen (AID 429).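 Further: 0% = tracer plus lysate wells and 100% = tracer alone without lysate.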 The conditions noted are these: NCI-N417 lysate Hsp90, Cy3B-geldanamycin FP displacement; at 30 µM; stronger effect = higher value. On the technique in general: Polarisation of emitted light reports the rotation of a fluorescent probe.
`CCOc1ccccc1C1CC(c2ccccc2)Nc2nc(N)nn21` (configuration not stated): the inhibition is 0.5% (inactive). For the compound `O=C(O)C1CCCN(CCC=C(c2ccccc2)c2ccccc2)C1` (configuration not stated), the inhibition was 0.96% (inactive). For the compound `COc1cccc(NC(=O)C(C)Oc2ccccc2)c1` (configuration not stated), the inhibition was 86.4% (active). To `CC(C)Cn1c(N)c(C(=O)NCc2cccs2)c2nc3ccccc3nc21` belongs -3.05% (inactive). As to `COc1ccc(Cl)cc1S(=O)(=O)Nc1cccc(C(=O)O)c1`, the inhibition is -0.7% (inactive). For the compound `CCN(CC)Cc1c(C(=O)OC)nnn1-c1nonc1N`, the inhibition is -0.51% (inactive).

On to `O=C(c1ccccc1)c1ccc2nc(N3CCCCC3)c3nncn3c2c1`, for which the inhibition was -6.65% (inactive). Regarding `CC(C)C(c1nnnn1C1CCCC1)N1CCN(c2ccccc2F)CC1` (configuration not stated), the inhibition is -0.85% (inactive). In the case of `C[C@H](NC(=O)NCCc1ccccc1)C(=O)O`, the inhibition was 1.74% (inactive). As to `COc1cc(OC)cc(-c2nc3nc(C)c(CCC(=O)NCc4ccco4)c(C)n3n2)c1`, the inhibition was 1.84% (inactive). Take `CCCCc1nc2ccccc2c(NC(=O)CN2CCN(C)CC2)c1CCC`: the inhibition is -1.26% (inactive). For `COc1ccc(C(=O)NCc2cn3ccccc3n2)cc1`, the inhibition was 2.11% (inactive). For `O=S(=O)(NCC1CCCO1)c1ccc2ccccc2c1` (configuration not stated), the inhibition is -3.52% (inactive). Take `COc1cc(NS(=O)(=O)c2cccc3nsnc23)c2ncccc2c1`: the inhibition is 0.42% (inactive). As for `NC1CCN(O)C1=O` (configuration not stated), the inhibition was -1.33% (inactive). On to `CCCn1cc(SCC(N)=O)c2ccccc21`, for which the inhibition is -4.04% (inactive). To `Cc1ccc(C)c(NC(=O)C2CC(=O)N(C(C)C)C2)c1` (configuration not stated) belongs -3.18% (inactive); to `CCC(=O)Nc1cccc(NC(=O)CSc2nnc(-c3ccc(NS(C)(=O)=O)cc3)n2C)c1`, -0.45% (inactive). To `NC(=O)Cn1c(=O)oc2ccccc21` belongs 2.54% (inactive). `Cc1ccc(C)c(N(CC(=O)NCc2ccco2)C(=O)CCC(=O)Nc2ccccn2)c1`: the inhibition was -5.16% (inactive). For the compound `O=C1c2oc3ccc(Br)cc3c(=O)c2C(c2cccc(F)c2)N1CCO` (configuration not stated), the inhibition was -0.86% (inactive).

Regarding `CSCC[C@H](NC(=O)NCCc1ccc(F)cc1)C(=O)O`, the inhibition was -0.8% (inactive). As for `CCCCc1nc2ccccc2c(=O)n1NC(=O)c1c(O)c2cccc3c2n(c1=O)CC3`, the inhibition is -2.36% (inactive). With `COc1cc(Cl)cc(C2NC(=O)NC(C)=C2C(=O)NCc2ccccc2)c1O` (configuration not stated), the inhibition was -1.82% (inactive). Consider `CC(c1cccnc1)N(CCN(C)C)C(=O)Nc1ccc(Cl)c(Cl)c1` (configuration not stated), for which the inhibition is -1.45% (inactive).

For `CCC(Sc1nncn1C)C(=O)Nc1nnc(-c2ccc(Cl)cc2)s1` (configuration not stated), the inhibition was -2.78% (inactive). For the compound `CCCC(C(=O)NCc1ccco1)N(C(=O)CNS(=O)(=O)c1ccccc1)C1CCCC1` (configuration not stated), the inhibition was -1.3% (inactive).

As for `Cc1cc(C)nc(SCc2nnc(SCC(=O)OC3CCCCC3)o2)n1`, the inhibition is -0.1% (inactive). Turning to `CC1Cc2ccccc2N1C(=O)CSc1nnc(-c2ccc(S(=O)(=O)N3CCCCC3)cc2)o1` (configuration not stated), the inhibition is -0.41% (inactive). On to `COc1cccc(NC(=O)c2ccccc2SC)c1`, for which the inhibition is -1.59% (inactive). With `Oc1cc2c(cc1O)CN(C(=S)NCCc1ccc(Cl)cc1)CCC2`, the inhibition was 77.6% (active).

Turning to `C#CCCCNc1cc(OC)cc2cccnc12`, the inhibition was -1.17% (inactive). On to `CC(C)(C)NCC(O)COc1cccc2[nH]c(=O)[nH]c12` (configuration not stated), for which the inhibition was -2.65% (inactive). Then `CCOC(=O)/C=c1\s/c(=C\c2ccccc2OC)c(=O)n1CC(=O)N1CCOCC1`, with -5.13% (inactive).

Regarding `CCOc1ccc(N(CC(=O)NCc2ccc(OC)cc2)S(=O)(=O)c2c(C)noc2C)cc1`, the inhibition was -5.24% (inactive). Consider `Cc1cc2c(cc1C)NC(c1ccccn1)C1=C(CC(C)(C)CC1=O)N2` (configuration not stated), for which the inhibition is 0.74% (inactive). `Oc1ccc(Cl)cc1/C=N/c1nc2ccccc2[nH]1`: the inhibition was 1.09% (inactive). Regarding `Cc1c(-c2nn(C)c(=O)c3ccccc23)oc2ccc(F)cc2c1=O`, the inhibition was 89.8% (active). To `O=C(CC1CCCCC1)Nc1c2c(nn1-c1ccc(F)cc1)CS(=O)(=O)C2` belongs -1.94% (inactive); to `O=C(O)CSC(NC(=O)c1cccnc1)(C(F)(F)F)C(F)(F)F`, -0.65% (inactive); to `NC(=NC(=O)c1ccccc1)C1=C(O)CCC1=O`, 0.78% (inactive).

In the case of `Cc1ccc(F)cc1NC(=O)Cc1nn(C)c(=O)c2ccccc12`, the inhibition was -2.07% (inactive). With `O=C(OCC(=O)c1cccs1)C1=COCCO1`, the inhibition was -6.24% (inactive). Regarding `COc1ccc(-c2nnn(Cc3nc(N)nc(N4CCCCC4)n3)n2)cc1`, the inhibition is 2.3% (inactive).

As to `CN(C)c1nc(N)nc(CSc2nnnn2-c2cccc3ccccc23)n1`, the inhibition is -1.24% (inactive). As to `CS(=O)(=O)c1ccc2nc(NC(=O)CN3CCCCCC3)sc2c1`, the inhibition was -0.64% (inactive). Consider `O=C(c1ccco1)N1CCN=C1SCc1cccc(Cl)c1`, for which the inhibition was -5.15% (inactive). `CCc1ccc(N(CC)c2ncnc3nc[nH]c23)cc1`: the inhibition was -2.13% (inactive).

With `O=C(c1ccc2c(c1)OCO2)N1CCNc2ccccc2C1`, the inhibition is -1.64% (inactive).

For the compound `COc1cc(C2C(C(=O)Nc3ccc(F)cc3)=C(C)Nc3nc(CCCO)nn32)cc(OC)c1OC` (configuration not stated), the inhibition is -1.54% (inactive). Then `Nc1ccc2c3c(cccc13)C(=O)NC2=O`, with 7.71% (inactive); and `CCCC(=O)N(CCc1ccccc1)Cc1nc2ccccc2c(=O)[nH]1`, with -3.96% (inactive). For `COc1ccc(-c2nc(CS(=O)CC(=O)N3CCc4ccccc4C3)c(C)o2)cc1` (configuration not stated), the inhibition is 0.64% (inactive). On to `Cc1ccc(C(c2sc3nc(C)nn3c2O)N2CCN(c3ccc(F)cc3)CC2)cc1` (configuration not stated), for which the inhibition is 2.37% (inactive). Turning to `Cc1nn(-c2ccccc2)c(CC(C)(C)C(=O)O)c1C(=O)O`, the inhibition is 0.74% (inactive). For `OC[C@H]1O[C@@H](n2cnc3c(N[C@H]4CC5CCC4C5)ncnc32)[C@H](O)[C@@H]1O` (some centres not stated), the inhibition is -1% (inactive).

Regarding `Cc1ccc(NC(=O)CS(=O)CC(=O)N(c2ccccc2)C(C)C(=O)NC2CCCC2)cc1` (configuration not stated), the inhibition was -0.1% (inactive). On to `CC(C)NS(=O)(=O)c1ccc(OCC(=O)Nc2ccc3c(c2)OCCO3)cc1`, for which the inhibition is -7.01% (inactive). Then `Cc1ccc(S(=O)(=O)NC(=O)N2CCCC(C)(C)C2)cc1`, with -0.1% (inactive).

Regarding `N#CC1=C(N)Oc2n[nH]c(CSc3ccccc3)c2C12C(=O)Nc1ccccc12` (configuration not stated), the inhibition was -11.3% (inactive). On to `CC(=O)/C(C)=N/O`, for which the inhibition is 5.45% (inactive). To `C=CCn1c(N)c(C(=O)OCC(C)C)c2nc3ccccc3nc21` belongs 65.5% (active).

The record behind these values is PubChem BioAssay AID429 (Emory University Molecular Libraries Screening Center, 2006).
